In the library only some 0.42% were active in any assay of this set; here they are far more common.
Epigenetic reg – Quantitative High-Throughput Screen for Regulators of Epigenetic Control; hit rate 0.2% among 280,000; Potency, µM (top dose mostly 53.9 µM), actives largely listed as activators; AID 1865, 2009; murine LDR cells, GFP reporter derepression, 30 h; further: nearly all actives have a fitted effect of over 60% in size
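Murine LDR cells carrying a silenced, genomically integrated CMV-driven GFP reporter were exposed to compound for 30 hours at 37 C. After PBS washes, GFP-positive cells (20–120 um objects) were counted by laser-scanning microplate cytometry.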
Rango release inh – qHTS Assay for Inhibitors of RanGTP induced Rango (Ran-regulated importin-beta cargo) - Importin beta complex dissociation; Potency, µM (highest dose often 46.1 µM); Snurportin-1 (Homo sapiens) + GTP-binding nuclear protein Ran (Homo sapiens) + Importin …; Biochemical FRET Rango-importin beta, RanGTP-induced dissociation; hit rate 0.071% among 340,000; calls by dose curve; further: nearly all actives have a fitted effect of over 45% in size
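Compounds preincubate 5 min with complex of recombinant Rango and importin beta in PBS with 1 mM DTT. Ran (0.6 uM) loaded with 2 mM GTP plus 0.2 uM RCC1 starts dissociation; FRET is recorded 45 min later.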
Rango-impB inh – qHTS Assay for Inhibitors of Rango (Ran-regulated importin-beta cargo) - Importin beta complex formation | hit rate 0.031% among 340,000 | Potency, µM (titrated, usually from 92.2 µM) | AID 540263, 2011 | Rango CFP/YFP FRET sensor + importin beta, 45 min; calls by dose curve; further: nearly all actives have a fitted effect of over 15% in size
Target sequence (Q14974 whole entry, looked up): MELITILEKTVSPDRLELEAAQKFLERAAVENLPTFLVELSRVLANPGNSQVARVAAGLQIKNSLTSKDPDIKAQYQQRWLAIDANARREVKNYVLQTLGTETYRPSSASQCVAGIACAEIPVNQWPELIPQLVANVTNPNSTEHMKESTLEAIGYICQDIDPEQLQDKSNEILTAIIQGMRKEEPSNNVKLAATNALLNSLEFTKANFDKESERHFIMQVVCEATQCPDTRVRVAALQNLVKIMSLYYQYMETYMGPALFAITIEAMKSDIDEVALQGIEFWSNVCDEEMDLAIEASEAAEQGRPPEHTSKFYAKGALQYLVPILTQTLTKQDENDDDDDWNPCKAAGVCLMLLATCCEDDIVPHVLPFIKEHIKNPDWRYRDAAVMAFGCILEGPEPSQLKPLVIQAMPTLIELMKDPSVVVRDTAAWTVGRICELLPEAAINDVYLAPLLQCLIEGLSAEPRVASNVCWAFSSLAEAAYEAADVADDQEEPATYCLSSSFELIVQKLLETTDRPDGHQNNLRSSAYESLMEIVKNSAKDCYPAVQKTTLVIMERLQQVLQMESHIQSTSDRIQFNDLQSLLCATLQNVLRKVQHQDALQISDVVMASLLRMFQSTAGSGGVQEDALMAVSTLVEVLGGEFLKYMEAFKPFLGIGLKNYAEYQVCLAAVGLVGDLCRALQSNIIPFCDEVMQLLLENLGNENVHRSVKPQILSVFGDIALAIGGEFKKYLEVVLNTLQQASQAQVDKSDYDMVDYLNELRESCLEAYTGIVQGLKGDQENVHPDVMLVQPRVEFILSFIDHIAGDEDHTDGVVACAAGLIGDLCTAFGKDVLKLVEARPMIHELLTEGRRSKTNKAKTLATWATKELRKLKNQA
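Inhibition scored from the CFP 486 nm/YFP 530 nm FRET ratio 45 min after adding 0.125 microM importin beta to 50 nM Rango biosensor preincubated 5 min with compound (room temperature, PBS with DTT, Tween-20, BSA). No-importin wells as positive control.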
Vif-A3G inh – qHTS for Inhibitors of Vif-A3G Interactions: qHTS. Potency, µM (top dose mostly 46.1 µM), hits mostly inhibitors. AID 602310, 2012. hit rate 0.076% among 410,000. HeLa A3G-eYFP + Vif (tagged APOBEC3G with the HIV-1 protein that degrades it), YFP fluorescence, overnight; further: nearly all actives have a fitted effect of over 60% in size
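Read-out is eYFP fluorescence (Ex 488/Em 500-530) from Vif-expressing HeLa A3G-eYFP cells; more signal means A3G escaped Vif-mediated degradation. Cells plated overnight, compound pinned in, incubated overnight at 37 deg C.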
Vif-A3F inh – qHTS for Inhibitors of Vif-A3F Interactions: qHTS; HeLa A3F-eYFP + Vif (tagged APOBEC3F with the HIV-1 protein that degrades it), YFP fluorescence increase; Potency, µM (highest dose often 46.1 µM); hit rate 0.2% among 390,000; further: nearly all actives have a fitted effect of over 65% in size
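Fluorescence increase (Ex 488/Em 500-530) after overnight compound treatment at 37 deg C flags inhibition of Vif-driven A3F-eYFP loss in stable HeLa A3F-eYFP/Vif cells seeded overnight beforehand.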
Numbers stand for hits; . = inactive; ? = inconclusive; / = no result shown; [ ] = another dose, or the depositor's remark. Unless noted, the call rests on the fitted dose curve; in most records, active means well fitted curve in the direction sought with a large enough effect; inconclusive means small, poorly fitted or top-dose-only effect, or another doubt; inactive means no such curve, though single readings can be large; an effect the other way counts as inactive or inconclusive.

SMILES | Epigenetic reg | Rango release inh | Rango-impB inh | Vif-A3G inh | Vif-A3F inh
CCC(=O)N/N=C(\C)CC(=O)Nc1ccc(F)cc1 | . | . | . | . | .
CC[N+](CC)(CC)c1ccc(/C=C/c2ccc3ccccc3n2)cc1 | / | / | / | . | /
CC(=O)c1ccc2c(c1)N(C)c1ccccc1S2 | . | ? | ? | . | .
CCOC(=O)c1cc(C)n(CC2CCC(C(=O)Nc3cc(OC)cc(OC)c3)CC2)c1C (stereo not given) | . | / | / | . | .
O=C(N/N=C/c1c(O)n(-c2ccc(Cl)cn2)c(=O)c2ccccc12)c1ccncc1 | . | ? | ? | . | 22.4µM
Cc1ccc2c(c1)N(C)/C(=C/c1cccc[n+]1C)S2 | / | ? | ? | ? | 11.2µM
CCCN1C(=O)S/C(=C\c2ccc(N3CCOCC3)cc2C)C1=O | . | / | / | / | /
COc1ccc(-c2noc(-c3ccc(NCc4ccco4)c([N+](=O)[O-])c3)n2)cc1OC | . | / | / | . | .
COc1ccc(N2C(=O)/C(=C/c3cccs3)NC2=S)cc1 | . | 16.4µM[inhibitor] | ? | . | .
C/C(=N/Nc1ccc([N+](=O)[O-])cc1)c1c[nH]c2ccccc12 | / | ? | . | ? | 6.3µM
COc1ccc(/C(C)=N/Nc2nc(C)cc(-c3ccccc3)n2)cc1 | / | . | . | . | .
Nc1ccc(C(=O)O)c(O)c1 | . | . | . | . | .
Clc1cccc[n+]1CCCCCC[n+]1ccccc1Cl | / | / | / | . | /
CCOC(=O)C1=C(O)c2ccccc2C(=O)/C1=C\c1ccc(CC)cc1 | ? | ? | ? | ? | 22.4µM
Cc1ccc(N)cc1O | / | 23µM | ? | . | .
CC(C)(C)c1ccc(C(=O)C[n+]2ccc(Cl)c3ccc(Cl)cc32)cc1 | / | / | / | . | /
CCCN1C(=O)S/C(=C/c2ccc(N3CCOCC3)o2)C1=O | 10µM | ? | ? | ? | ?
CCN1/C(=C/c2cccc[n+]2C)Sc2ccc(OC)cc21 | / | . | ? | ? | 25.1µM
N#C/C(=C/c1ccc(N2CCCCCC2)o1)c1ccc(F)cc1 | / | ? | ? | ? | 28.2µM
CCCCC(=O)NC(c1ccc(OC)cc1)c1ccc2cccnc2c1O (stereo not given) | / | / | / | . | ?
CCN1C(=O)c2ccccc2S(=O)(=O)c2ccc(C(=O)NCc3ccccc3)cc21 | . | / | / | . | .
O=C(N/N=C/c1ccc(N2CCCCC2)o1)c1ccccc1 | . | . | . | . | .
COc1ccc(C2CC(c3ccncc3)=NN2c2ccc(S(N)(=O)=O)cc2)cc1 (stereo not given) | / | ? | ? | ? | 11.2µM
Oc1ccc(/C=C/c2ccc3ccccc3n2)cc1 | . | 18.4µM | ? | . | .
Cc1ccc2c(/C=C/c3c[nH]c4ccccc34)ccnc2c1C | / | / | / | 11.2µM | /
SMILES | Epigenetic reg | Rango release inh | Rango-impB inh | Vif-A3G inh | Vif-A3F inh
CN(C)/C=C1\NC(=S)N(c2ccccc2)C1=O | . | . | . | . | .
CCOc1ccc(-c2nnc(SCC(=O)NC(C)(C)C)nc2-c2ccc(OCC)c(OC)c2)cc1OC | / | . | . | . | .
CCn1nc(NC(C)=O)c2cc3ccc(C)cc3nc21 | / | 9.2µM | ? | . | .
CCNc1ccc(Br)cc(C(=O)/C=C/c2ccc(Cl)cc2)c1=O | . | . | ? | ? | ?
CCNc1ccc(Br)cc(C(=O)/C=C/c2ccc3c(c2)OCO3)c1=O | . | ? | ? | . | 13µM
C=CC[C@H](c1ccc(F)cc1)N(CC(C)C)S(=O)(=O)C=C | / | / | / | . | /
CC(C)(C)n1ncc2c(=O)n(Cc3ccccc3SC(F)(F)F)cnc21 | / | / | / | . | /
CCCCN1/C(=C/c2cccc[n+]2C)Sc2cc(NC(C)=O)ccc21 | / | . | . | . | .
COc1ccc(NC(=O)c2cc(-c3ccc(F)cc3)no2)cc1OC | . | / | / | . | .
O=C(C1=C(O)C(=O)N(c2nc3ccc(Cl)cc3s2)C1c1ccco1)c1ccco1 (stereo not given) | / | 16.4µM | ? | . | .
C=C1C(=O)C=C2CN(C(=O)c3ccccc3)[C@@](Cc3ccc(F)cc3)(C(=O)OC)[C@@H]12 | . | . | . | 7.1µM | .
COc1ccc(CN2CC[C@H]3C=CC[C@@H](C(=O)Nc4ccccc4)[C@H]3C2=O)cc1OC | / | / | / | . | /
O=c1oc2cc(O)ccc2cc1-c1ccccc1 | / | ? | ? | . | .
Cc1cccc(-c2noc(-c3ccc(NCc4ccco4)c([N+](=O)[O-])c3)n2)c1 | . | / | / | . | 10µM
Cc1ccc(C2=NN(S(=O)(=O)c3ccccc3)C(c3ccccc3O)C2)cc1 (stereo not given) | ? | . | ? | . | 25.1µM
N#C/C(=C/c1ccc(N2CCCCC2)o1)C(=O)Nc1ccc2ccccc2c1 | 2.5µM | ? | ? | . | .
Cc1ccc(Cn2c(=O)n(-c3cc(C)cc(C)c3)c(=O)c3oc4ccccc4c32)cc1 | . | / | / | . | .
Cc1cc(C)c2nc(N3C(=O)C(O)=C(C(=O)c4ccco4)C3c3cccc(O)c3)sc2c1 (stereo not given) | / | 4.11µM | ? | ? | .
ClCc1nc2ccccc2n1Cc1ccccc1 | / | . | . | ? | 5.62µM
COc1cc(N2CCCC2)c(OC)cc1/C=C(/C#N)c1cccc(F)c1 | 3.16µM | ? | ? | 5.01µM | ?
COc1cccc(C(=O)Nc2cccc(-c3cn4c(C)csc4n3)c2)c1OC | . | / | / | . | .
CCN(CCN(C)Cl)/[N+]([O-])=N/Oc1ccc([N+](=O)[O-])cc1[N+](=O)[O-] | / | / | / | . | /
CCCCN(C)CCCNC(=O)Cn1nc(CC)n2c(cc3sc(C)cc32)c1=O | . | / | / | . | .
CCOC(=O)Cn1c(=O)c(-c2cc(Br)ccc2N)nc2ccccc21 | ? | . | . | . | 11.2µM
COc1ccc(NC(=O)/C(C#N)=C/c2ccc(C)o2)cc1 | . | / | / | . | ?
SMILES | Epigenetic reg | Rango release inh | Rango-impB inh | Vif-A3G inh | Vif-A3F inh
C(=C\c1ccc2ccccc2n1)/c1ccccc1 | . | . | . | ? | .
CCN1c2ccccc2NC2C1C(C(C)=O)C(=O)N2c1ccc(Cl)cc1 (stereo not given) | 25µM | ? | ? | ? | 22µM
Cc1ccnc(NC(=S)NC(=O)/C=C/c2ccco2)c1 | . | . | . | 7.94µM | .
Cc1ccc(CN2[C@H](C)[C@H](c3ccccc3)OCCS2(=O)=O)cc1 | / | / | / | . | /
Nc1c(C(=O)Nc2ccc(S(=O)(=O)N3CCCC3)cc2)sc2nc3cc4c(cc3cc12)CCC4 | 3.5µM | . | . | 13µM | 10µM
CCOc1ccc2nc(N3CCCC(C(=O)Nc4cccc(Cl)c4C)C3)sc2c1 (stereo not given) | . | / | / | . | .
